Screening data as filed in PubChem.
TAG inh: inhibitors of triacylglycerol accumulation, primary screen, cell-based, uHTS, fluorescence, H9c2; H9c2 cells, Nile Red lipid (TAG) fluorescence; cells loaded with 200 µM oleic acid; inhibition, % at 12.5 µM; 230,000 tested, 0.66% active;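 active = pattern-corrected inhibition of lipid staining of at least 50% with the nuclear-stain viability signal not falling by more than 50%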
MIN6 prolif: inducers of MIN6 beta-cell proliferation, primary screen, ATP luminescence, uHTS; 330,000 tested, 0.29% active; MIN6 cells proliferation, ATPlite luminescence, 48 h; cells starved in 0.2% serum; 100% = growth in 10% serum; proliferation, % at 10 µM;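 active = compounds whose signal lies at least 3.5 SD above the mean of all wells on their plate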
CHT inh: inhibitors of human choline transporter CHT; 310,000 tested, 0.86% active; B-score at 10 µM; CHT-expressing cells, membrane potential dye, choline response; hits give low values; High affinity choline transporter 1 (Homo sapiens), Q9GZV3;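 active = B-score over 3 SD under the library average, and starting fluorescence ratio not unusually high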;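 also: choline stimulus applied at its EC90 after an EC20 pre-addition; B-score computed on integrated fluorescence ratio after choline addition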
Target sequence (Q9GZV3 whole entry, looked up): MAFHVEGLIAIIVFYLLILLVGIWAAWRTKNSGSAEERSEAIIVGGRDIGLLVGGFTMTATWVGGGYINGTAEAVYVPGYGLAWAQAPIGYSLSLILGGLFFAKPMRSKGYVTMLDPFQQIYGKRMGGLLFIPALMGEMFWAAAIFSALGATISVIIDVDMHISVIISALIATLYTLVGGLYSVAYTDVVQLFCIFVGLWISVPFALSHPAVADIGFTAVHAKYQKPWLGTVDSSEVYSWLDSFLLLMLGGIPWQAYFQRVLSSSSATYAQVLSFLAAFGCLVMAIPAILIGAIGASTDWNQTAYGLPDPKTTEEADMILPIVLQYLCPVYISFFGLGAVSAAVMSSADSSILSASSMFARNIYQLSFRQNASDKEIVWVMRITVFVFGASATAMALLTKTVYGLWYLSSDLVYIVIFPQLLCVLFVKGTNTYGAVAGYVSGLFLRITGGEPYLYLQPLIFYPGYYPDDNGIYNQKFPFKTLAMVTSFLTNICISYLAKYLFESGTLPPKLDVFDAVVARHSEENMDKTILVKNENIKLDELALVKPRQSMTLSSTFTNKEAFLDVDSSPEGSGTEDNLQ
CHT allo act: CHT positive allosteric modulators, primary screen, cell-based, membrane potential dye, choline EC20; High affinity choline transporter 1 (Homo sapiens), Q9GZV3; 310,000 tested, 0.49% active; CHT-expressing cells; hits give high values; LV-AA mutant CHT in HEK293 cells; AID 488977, 2010; B-score at 10 µM;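 active = initial fluorescence not abnormally high and integrated response B-score, plate-corrected, over 3 SD above library mean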
TAG conf: triacylglycerol accumulation inhibitors, retest, confirmation, cell-based, single concentration, Nile Red fluorescence, H9c2; shares compounds with TAG inh; inhibition, % at 12.5 µM; 990 tested, 71% active; H9c2 lipid accumulation; cells loaded with 200 µM oleic acid; AID 651629, 2012;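 active = mean inhibition across replicates of 40% or more; inactive = mean inhibition below 40%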
A number is an active result; 0 = inactive; - = not tested or not shown. In the library only some 1.7% were active in any assay of this set; here they are far more common.

SMILES | TAG inh | MIN6 prolif | CHT inh | CHT allo act | TAG conf
COc1ccc(C(CCN(Cc2ccc(OC)c(OC)c2)C(C)=O)C(C)C)cc1 (centres undefined) | - | 0 | 0 | 0 | -
O=C(CSc1nnc(-c2ccc(Cl)cc2)n1Cc1ccco1)c1cccs1 | - | 0 | 0 | 0 | -
Nc1cc2c3c(cccc3c1)C(=O)N(CCN1CCCC1)C2=O | - | - | 0 | 0 | -
Cc1cccc(NC(=O)C(C)Sc2nc3ccccc3c(=O)n2CCCN2CCOCC2)c1 (centres undefined) | 52.9 | 0 | - | - | 56.9
COP(=O)(OC)C(Nc1ccc(C)cc1)c1ccc(Br)cc1 (centres undefined) | 0 | - | - | - | -
CCOC(=O)/C(C#N)=C/c1c(N2CCN(c3ccccc3)CC2)nc2ccccn2c1=O | - | 0 | 0 | 0 | -
Cc1ncc(CO)n1Cc1ccc(Cl)cc1 | 0 | - | - | - | -
CN(Cc1ccc(Cl)cc1)C(=O)CCl | 51.6 | 0 | 0 | 0 | 59.5
Cc1ccc(C(=O)OCC(=O)Nc2cccc(S(=O)(=O)NC3=NCCCCC3)c2)c(C)c1 | 78 | 0 | 0 | 0 | 0
Cc1noc(C)c1COc1ccccc1C(=O)N1CCN(S(=O)(=O)c2ccc(C(C)C)cc2)CC1 | 0 | - | - | - | -
Cc1ccc(CNC(=O)c2ccc(CNc3c(N4CCCC4)c(=O)c3=O)cc2)cc1 | 0 | 0 | 0 | 0 | -
O=C(NCCC1=CCCCC1)C1CCN(C(=O)Nc2ccccc2)CC1 | 50.8 | 0 | 0 | 0 | 0
COc1ccc(CC(N)c2csc(NC(=O)NCc3ccccc3)n2)cc1 (centres undefined) | 53 | - | - | - | 42
COCCN1C(=O)c2ccccc2C(C(=O)Nc2ccc3c(c2)OCCO3)C1c1ccc(F)cc1 (centres undefined) | 57.2 | 0 | 0 | 0 | 0
COc1ccccc1N1CCN(C(=O)COc2ccc(S(=O)(=O)NC(C)(C)C)cc2)CC1 | - | 0 | 0 | 0 | -
COc1ccc(N2CCN(CC(=O)Nc3nc(C)cs3)CC2)cc1 | - | 0 | 0 | 0 | -
CCSc1ccc([C@@H]2[C@H]3C(=O)N(CC)C(=O)[C@H]3[C@]3(C(=O)OC)CCCCN23)cc1OC | 0 | 0 | - | - | -
Cc1cc(NC(=O)CSc2nc(-c3cccs3)nc3ccccc23)no1 | 78 | 0 | - | - | 73
CC(C)[C@H](NC(=O)c1c(F)cccc1F)C(=O)Nc1cccc(Br)c1 | - | 0 | 0 | 0 | -
CCOCCCNCC(O)c1ccccc1 (centres undefined) | - | 0 | 0 | 0 | -
Cc1ccc(C)c(OCCC(=O)OCc2csc(CC(=O)Nc3ccccc3C)n2)c1 | 0 | 0 | - | - | -
CCC(C)NCCOCCOc1ccc(Cl)c2ccccc12 (centres undefined) | 53 | 0 | 0 | 0 | 45
COc1cc(OC)nc(Nc2nc(C(N)Cc3ccc(Cl)cc3)cs2)n1 (centres undefined) | 58 | - | - | - | 46
NC(Cc1ccc(C(F)(F)F)cc1)c1csc(NC(=O)Nc2ccccc2)n1 (centres undefined) | 0 | - | - | - | -
COc1cccc(Nc2nnc(SCc3cc([N+](=O)[O-])cc4c3OCOC4)s2)c1 | 53 | 0 | 0 | 0 | 42
SMILES | TAG inh | MIN6 prolif | CHT inh | CHT allo act | TAG conf
Cc1ccc(C2C(C=Nc3c(C)n(C)n(-c4ccccc4)c3=O)=C(c3ccccc3)Oc3ccccc32)cc1 (centres undefined) | 69 | 0 | 0 | 0 | 57
C[C@@H]1CN([C@@H](C)CO)C(=O)c2cc(N(C)C)ccc2O[C@@H]1CN(C)Cc1ccncc1 | 61 | 0 | - | - | 0
CC(C)(C)c1ccc(S(=O)(=O)Nc2noc3ccccc23)cc1 | - | 0 | 0 | 0 | -
Cc1c(Cl)ccc2c(C(=O)NC(C)c3ccncc3)cc(-c3ccncc3)nc12 (centres undefined) | - | 0 | 0 | 0 | -
CCC(C)NCCOCCOc1ccc(Cl)c(C)c1C (centres undefined) | 0 | 0 | 0 | 0 | -
O=c1cc[nH]c2c1ccc1c(=O)cc[nH]c12 | - | 0 | 0 | 0 | -
Cc1ccc(NC(=O)Cn2nnc(-c3ccccc3NC(=O)c3cccs3)n2)cc1 | 57 | 0 | 0 | 0 | 71
Cc1ccc(C(=O)Nc2nc(-c3ccccn3)cs2)s1 | 0 | 0 | - | - | -
CC(=O)Nc1cc2cc(NS(=O)(=O)c3ccc(Cl)cc3)ccc2oc1=O | 58 | 0 | 0 | 0 | 0
N#Cc1ccc(NC(=O)COC(=O)CSc2nnc(-c3ccc(Cl)cc3)o2)cc1 | - | 0 | 0 | 0 | -
CC(C)NS(=O)(=O)c1ccc(CCC(=O)Nc2cc(Cl)ccc2Oc2ccccc2)cc1 | 51.6 | 0 | 0 | 0 | 0
COc1ccc(S(=O)(=O)N2N=C(C)Oc3ccccc3C2=O)cc1 | 63 | 0 | 0 | 0 | 54
Nc1nonc1-n1nnc(C(=O)N/N=C/c2cccc(Cl)c2)c1-c1cccs1 | - | 0 | 0 | 0 | -
Cc1ccc(Cl)cc1NC(=S)N/N=C/c1cccc2ccccc12 | 68.6 | 0 | 0 | 0 | 85.2
CCOC(=O)c1[nH]c(C)c(C(=O)Nc2ccccc2C)c1C | 54 | 0 | 0 | 0 | 59
COc1ccc(C(=O)Nc2ccccc2C(=O)NCc2ccco2)cc1OC | - | 0 | 0 | 0 | -
COCCCn1c(SCc2ccc(OC)cc2)nc2cc(OC)c(OC)cc2c1=N | - | 0 | 0 | 0 | -
COc1cc(C2c3cc4c(cc3OC(C)(N3CCCC3)C2C)OCO4)cc(OC)c1OC (centres undefined) | 56 | - | - | - | 56
CCN(CC(=O)Nc1ccc(C(=O)Nc2ccc(OC)cc2)cc1)Cc1nc2ccccc2c(=O)[nH]1 | 55 | 0 | 0 | 0 | 50
O=C(Nc1ccccc1F)c1ccc(C(=O)c2ccccc2)cc1 | 0 | 0 | 0 | 0 | -
O=c1nc(N/N=C/C=C/c2ccccc2)cn[nH]1 | 64 | 0 | 0 | 0 | 0
Cc1onc(-c2ccccc2)c1C(=O)Nc1cc(C(F)(F)F)ccc1N1CCOCC1 | 52 | 0 | 0 | 0 | 62
CCCN(CCC)CCCNC(=O)c1cc2cc3ccc(OC)cc3nc2o1 | 0 | 0 | 0 | 0 | -
CCOc1ccc(C(=O)NC(=S)Nc2cccc(S(=O)(=O)NC3=NCCC3)c2)cc1 | 51 | 0 | 0 | 0 | 57
Cn1nnnc1Sc1ncnc2scc(-c3cccc(S(C)(=O)=O)c3)c12 | 60 | 0 | - | - | 57
SMILES | TAG inh | MIN6 prolif | CHT inh | CHT allo act | TAG conf
Cc1nc(N/N=C/c2cccc(F)c2)cc(N2CCOCC2)n1 | 64.3 | 0 | 0 | 0 | 67.8
O=C(c1ccc(C(F)(F)F)cc1)N1CCC(=O)N(C(COCc2ccccc2)Cc2ccccc2)CC1 (centres undefined) | 0 | 0 | 0 | 0 | -
O=C(c1ccc(F)cc1F)N1CCCN(c2nc(-c3ccccc3)ns2)CC1 | 74.6 | 0 | 0 | 0 | 0
O=C(CSc1nc2ccccc2c(=O)n1CCCN1CCOCC1)Nc1ccc(Br)cc1 | 0 | 0 | - | - | -
COc1ccc(Oc2nc3c(c(=O)n(C)c(=O)n3C)n2Cc2ccccc2)cc1 | 0 | 0 | 0 | 0 | -
O=C1N=C(N2CCOCC2)S/C1=C/c1ccc(-c2ccc(F)cc2)o1 | 66 | 0 | 0 | 0 | 42
